Laboratory results reported in the supplement of paper PMC6555819.

Assays:
Assay in all cases: PBM binding z-score (relative to random genomic background probes); higher = stronger binding; sequences stand for … in GC…GCGATTGACAGCGTAGAATGAAGG
[1] = system: FXR:RXRa (NR concentration 270 nM, RXRa partner concentration 90 nM)
Summary of the method: (§1)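 Ligand-free nuclear receptor dimers were applied to custom Agilent 4×180K protein-binding microarrays whose double-stranded probes carried direct-repeat seeds, single-nucleotide variants, half-site ablations and random human genomic background sequences in 34-nt variable regions. Incubation lasted 1 h. Binding z-scores were computed against the random background probes from regression-normalized fluorescence.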

[2] = system: LXRa:RXRa (NR concentration 270 nM, RXRa partner concentration 90 nM)
Summary of the method: as §1

[3] = system: LXRa homodimer (NR concentration 270 nM)
Summary of the method: as §1

[4] = system: LXRb:RXRa (NR concentration 270 nM, RXRa partner concentration 90 nM)
Summary of the method: as §1

[5] = system: LXRb homodimer (NR concentration 270 nM)
Summary of the method: as §1

[6] = system: PPARa:RXRa (NR concentration 270 nM, RXRa partner concentration 90 nM)
Summary of the method: as §1

[7] = system: PPARg:RXRa (NR concentration 180 nM, RXRa partner concentration 90 nM)
Summary of the method: as §1

[8] = system: PPARg:RXRa 270nM:90nM, anti-RXR (NR concentration 270 nM, RXRa partner concentration 90 nM)
Summary of the method: as §1

[9] = system: PPARg:RXRa 30nM:10nM, anti-RXR (NR concentration 30 nM, RXRa partner concentration 10 nM)
Summary of the method: as §1

[10] = system: PPARg:RXRa 90nM:30nM, anti-RXR (NR concentration 90 nM, RXRa partner concentration 30 nM)
Summary of the method: as §1

[11] = system: PPARg:RXRa DBDmut IVT, anti-RXR (DBD mutation: RXRa K156A/R161A, NR concentration 270 nM, RXRa partner concentration 90 nM)
Summary of the method: as §1

[12] = system: PPARg:RXRa IVT, anti-PPARg (NR concentration 270 nM, RXRa partner concentration 90 nM)
Summary of the method: as §1

[13] = system: PPARg DBDmut:RXRa IVT, anti-PPARg (DBD mutation: PPARg1 K132A/R137A, NR concentration 270 nM, RXRa partner concentration 90 nM)
Summary of the method: as §1

[14] = system: PPARg DBDmut IVT, anti-PPARg (DBD mutation: PPARg1 K132A/R137A, NR concentration 270 nM)
Summary of the method: as §1

[15] = system: PPARg homodimer (NR concentration 180 nM)
Summary of the method: as §1

[16] = system: PXR:RXRa (NR concentration 270 nM, RXRa partner concentration 90 nM)
Summary of the method: as §1

[17] = system: PXR homodimer (NR concentration 270 nM)
Summary of the method: as §1

[18] = system: RARa:RXR (NR concentration 270 nM, RXRa partner concentration 90 nM)
Summary of the method: as §1

[19] = system: RARa homodimer (NR concentration 270 nM)
Summary of the method: as §1

[20] = system: RARb:RXRa (NR concentration 270 nM, RXRa partner concentration 90 nM)
Summary of the method: as §1

Row | Sequence | PBM binding z-score [1] | PBM binding z-score [2] | PBM binding z-score [3] | PBM binding z-score [4] | PBM binding z-score [5] | PBM binding z-score [6] | PBM binding z-score [7] | PBM binding z-score [8] | PBM binding z-score [9] | PBM binding z-score [10] | PBM binding z-score [11] | PBM binding z-score [12] | PBM binding z-score [13] | PBM binding z-score [14] | PBM binding z-score [15] | PBM binding z-score [16] | PBM binding z-score [17] | PBM binding z-score [18] | PBM binding z-score [19] | PBM binding z-score [20]
1 | TCTAGCAGGCCAAAGGGTCACTCAAGAGGTACGG | 2.46 | 2.67 | 0.121 | 2.6 | -0.592 | 3.89 | 3.36 | 4.84 | 3.5 | 4.89 | 1.61 | 2.45 | -0.396 | -0.432 | 2.19 | 2.95 | -0.0548 | 3.89 | 0.234 | 3.74
2 | CTCGAAAGGTCGGTCGAGGTGAGTATACGGATAA | 2.43 | 1.82 | -0.49 | 1.29 | -0.496 | 2.75 | 0.678 | 1.5 | 0.401 | 0.892 | 0.299 | 1.21 | 0.0612 | -0.418 | 0.551 | 3.08 | -0.312 | 2.59 | -0.801 | 3.2
3 | ATCTCTAGGTGACAAGTTCAGTGAAAGAGAGGAC | 0.297 | 0.503 | 0.114 | 0.645 | 0.171 | 2.58 | 3.19 | 3.1 | 1.46 | 2.43 | 4.9 | 4.99 | 1.89 | 2.47 | 0.963 | 1.33 | 1.38 | 0.974 | 0.324 | 2.12
4 | CTTACTGGGCCATTCAGAGGTCATTGATCATATG | 3.23 | 4.72 | 6.7 | 4.11 | 0.985 | 4.48 | 4.03 | 4.43 | 2.21 | 3.71 | 6.81 | 6.21 | 0.768 | 1.22 | 2.09 | 4.88 | 2.99 | 4.16 | 0.436 | 3.23
5 | TCGAGTAGGTTACCAATGGGGCAGTCAGCTTTCT | 0.254 | 0.465 | -0.934 | 0.266 | -0.413 | 1.05 | 0.211 | 1.04 | 1.06 | 0.984 | 3.11 | 2.43 | -0.721 | -1.01 | -0.432 | -0.103 | -1.34 | 0.0626 | -1.21 | 0.908
6 | GATACAGGGTCAGTTAGAGGCCAGAGTATGGAAA | 4.02 | 2.54 | 0.247 | 2.39 | 0.0768 | 3.64 | 2.24 | 2.27 | 0.448 | 1.45 | 1.02 | 1.82 | 0.545 | 0.433 | 2.89 | 2.85 | 1.17 | 3.86 | 0.673 | 3.77
7 | ACTACTAGTTGACTTAGGGCAACCGATACGACGC | 0.249 | 0.17 | 0.195 | 0.0613 | 0.134 | 0.123 | 1.04 | 0.267 | 0.432 | 0.312 | 0.365 | 0.47 | 0.77 | 0.857 | 0.669 | 0.14 | -0.0753 | 0.458 | 0.347 | 0.59
8 | TCATATAGGTAAAAGATGAAAGTCGGTGTGGTAA | 0.736 | 1.17 | -0.031 | 1.03 | 0.134 | 2.6 | 3.49 | 4.9 | 5.17 | 5.29 | 4 | 2.54 | 1.07 | 0.573 | 0.893 | 0.672 | 0.283 | 1.08 | 1.1 | 0.338
9 | ATCGAAAGGTCGAGGTCAGTATAGAGAAAGGGAA | 5.77 | 4.62 | 1.15 | 4.12 | 1.14 | 5.3 | 4.76 | 5.12 | 2.04 | 4.08 | 0.84 | 3.1 | 1.71 | 1.29 | 3.42 | 4.33 | 1.7 | 4.81 | 2.18 | 5.1
10 | ATCTGTAGGTAACCAAGTTCAGTGAATGCCGAAC | 0.276 | 0.775 | 0.477 | 0.549 | 0.153 | 1.05 | 0.635 | 0.922 | 0.0596 | 0.358 | 2.89 | 2.55 | -0.123 | 0.924 | 0.414 | 2.03 | 1.73 | 0.813 | 0.332 | 1.08
11 | TTACCAAGGTGAAAAGTCGTTGATGCACGCCTTG | 0.666 | 0.719 | -0.432 | 0.311 | -0.57 | 2.25 | 2.75 | 4.56 | 2.5 | 4.19 | 1.72 | 2.64 | 0.0551 | 0.367 | 0.274 | 0.136 | -0.523 | 0.987 | -0.563 | 1.06
12 | TCATATAAGTAAAAGGTGAAAGTCGGTGTGGTAA | 1.04 | 1.71 | 0.168 | 1.8 | 0.141 | 3.59 | 3.78 | 5.58 | 5.48 | 6.35 | 3.39 | 2.38 | 0.923 | 0.618 | 1.82 | 1.24 | 0.368 | 2.22 | 1.48 | 1.83
13 | TCTCGGAGGACACGAACGGTCAGAGCTCGACATC | 0.632 | 0.398 | 0.0467 | -0.277 | -0.841 | 0.0396 | 0.0784 | 0.624 | 1.74 | 0.89 | 1.13 | -0.161 | -0.337 | -0.995 | -0.693 | -0.215 | -0.654 | -0.0917 | -0.739 | 2.1
